Screening results from PubChem BioAssay.
GLP1R inv ag: qHTS of GLP-1 Receptor Inverse Agonists (Inhibition Mode). Glucagon-like peptide 1 receptor (Homo sapiens), P43220. HEK293 GLP-1R CRE-luciferase, luminescence, 24 h; GLP-1R form is constitutively active. Potency, µM (highest dose often 38.3 µM), for the others: at the top dose activity change, negative = inhibition, most hits filed as inhibitors. hit rate 1.6% among 410,000. AID 624417, 2012; further: on the % scale 0 is the no-effect control and ±100 the full control effect; nearly all actives have a fitted effect of over 55% in size
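Assay principle: reduced luminescence from a cAMP-responsive reporter in HEK293 cells co-expressing a constitutively active GLP-1R. Conditions: 24 hr compound incubation, 37 deg C, 5% CO2.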
HEK293 tox: qHTS of GLP-1 Receptor Inverse Agonists: Cytotox Screen; HEK293 cAMP-luciferase reporter cells, luminescence, 24 h; Potency, µM (top dose mostly 38.3 µM), inactives show at the top dose activity change, negative = inhibition, usual class: inhibitors; hit rate 0.13% among 410,000;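 further: loss of luciferase light is scored as toxicity; on the % scale 0 is the no-effect control and ±100 the full control effect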
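Compound-treated cells are incubated 24 hr at 37 deg C under 5% CO2 after a 12 hour attachment period, then luciferase detection reagent is added and luminescence is measured following 12 min at room temperature; lowered signal indicates toxicity.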
PTHR1 ag: qHTS for PTHR1 Agonists: Primary Screen | Parathyroid hormone/parathyroid hormone-related peptide receptor (Homo sapiens), Q03431 | hit rate 0.075% among 410,000 | HEK293 GP2 PTHR1 cells, GloSensor cAMP luminescence, 1 h | Potency, µM (top dose mostly 115 µM), without a hit: at the top dose activation, hits mostly activators; further: nearly all actives have a fitted effect of over 55% in size
Target sequence (Q03431 whole entry, looked up): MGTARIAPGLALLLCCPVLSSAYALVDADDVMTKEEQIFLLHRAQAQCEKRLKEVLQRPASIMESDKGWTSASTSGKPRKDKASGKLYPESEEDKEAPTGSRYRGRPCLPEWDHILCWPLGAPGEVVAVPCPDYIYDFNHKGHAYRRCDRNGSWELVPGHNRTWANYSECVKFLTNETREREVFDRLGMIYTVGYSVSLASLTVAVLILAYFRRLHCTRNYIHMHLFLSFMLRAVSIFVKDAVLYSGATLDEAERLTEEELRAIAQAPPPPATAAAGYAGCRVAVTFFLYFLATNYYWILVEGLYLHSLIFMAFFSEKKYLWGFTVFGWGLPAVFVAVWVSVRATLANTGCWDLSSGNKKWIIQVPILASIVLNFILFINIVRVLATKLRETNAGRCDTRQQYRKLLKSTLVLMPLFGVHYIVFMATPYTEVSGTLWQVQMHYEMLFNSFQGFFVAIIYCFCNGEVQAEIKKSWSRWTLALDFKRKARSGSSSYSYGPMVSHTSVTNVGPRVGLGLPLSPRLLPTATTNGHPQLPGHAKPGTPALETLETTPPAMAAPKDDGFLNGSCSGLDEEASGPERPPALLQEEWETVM
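HEK-293-derived GP2 cells expressing PTHR1 and a GloSensor cAMP reporter, 3,000/well, plated overnight, given luciferin plus IBMX (each 0.5 mM as added) for 1 h at 37 °C, then compound for 1 h at 37 °C. Luminescence was read after 15 min at room temperature.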
GLP1R ag: qHTS of GLP-1 Receptor Agonists; Glucagon-like peptide 1 receptor (Homo sapiens), P43220; HEK293 GLP-1R CRE-luciferase, luminescence, 4-6 h; cells express a hypersensitive GLP-1R form; Potency, µM (highest dose often 45.6 µM), without a hit: top-dose activation, usual class: activators; hit rate 0.007% among 380,000; further: % of control where 0% means no effect
* hit, by the source's call; i = inactive; u = inconclusive; x = not tested or not shown; [ ] = remark or other dose. Hits are enriched below; roughly 1.7% of the tested compounds scored in any of these assays. The call rests on the fitted dose curve; in most records, active means well fitted curve in the direction sought with a large enough effect; inconclusive means small, poorly fitted or top-dose-only effect, or another doubt; inactive means no such curve, though single readings can be large; an effect the other way counts as inactive or inconclusive. Potency means the concentration at half of the fitted maximal effect.

SMILES | GLP1R inv ag | HEK293 tox | PTHR1 ag | GLP1R ag
O=c1[nH]c(=O)n(C2CCCCCC2)c(O)c1C=NCC1CCCO1 (configuration not stated) | -8% | -16% | -3%[57.5 µM] | -1%
O=C1CC(=O)N(c2cccc(C(F)(F)F)c2)C(=O)N1 | 4% | 18% | -1% | -1%
CC[C@@]1(c2ccccc2OC)ON(c2ccccc2C(F)(F)F)C1=O | -11% | -9% | -22% | -4%
COC(=O)c1ccc(Nc2cc(C)nc3ccc(C)cc23)cc1 | 10µM* | u | -34% | 5%
Cc1ccc2c(c1)[C@]13CCCC[C@@H]1[C@@H](C2)N(C)CC3 | x | x | x | 8%
c1ccc2c(c1)[IH]c1ccccc1-2 | 4.5µM* | u | -12% | -11%
CCc1ccccc1NC(=O)C1CCCN(c2ncnc3onc(C)c23)C1 (configuration not stated) | 10% | 8% | -66% | x
O=[N+]([O-])c1cccnc1N1CCC(c2cc(-c3cccc(C(F)(F)F)c3)n[nH]2)CC1 | 8.9µM* | u | -4%[57.5 µM] | -5%
CNCCCOc1ccc(Cl)cc1C(C)(C)C | 3.5µM* | u | i | 7%
Cc1ccc(-n2nc3c(=O)n(CC(=O)NCC(C)c4ccccc4)nc(C)c3c2C)cc1 (configuration not stated) | u | 4% | -28% | x
CC1=C(N2CC2)C(=O)C(CO)=C(N2CC2)C1=O | u | 0.79µM* | i | -37%
COc1ccccc1CNc1nc(NCc2ccccc2SC)c2sccc2n1 | u | -26% | -92% | -1%
COc1ccc2sc(-c3ccc(SC)cc3)c(-c3ccc(O)cc3)c2c1 | 5.6µM* | u | -40% | -5%
CCn1cc(C(=O)NCCc2ccc(Cl)cc2)c(=O)c2cc(S(=O)(=O)N(C)C3CCCCC3)ccc21 | -7% | -20% | -49% | 1%
C=C1C(=O)C23C(O)C1CCC2C12CCCC(C)(COC(C)=O)C1C(O)C3(O)OC2 (configuration not stated) | u | 2.5µM* | -93% | -10%
N#Cc1ccc(Cn2cc(C=O)c3ccccc32)cc1 | 7.1µM* | -5% | -25% | 1%
COc1ccc(NC(=O)Nc2ccc3c(c2)C(=O)N([C@H](C)CO)C[C@H](C)[C@@H](CN(C)Cc2ccc(Cl)c(Cl)c2)OCCCC[C@@H](C)O3)cc1 | 3.2µM* | 3% | -15% | -2%
CCN(CC)C(=O)c1ccc(NC(=O)c2cn(-c3ccccc3)nc2-c2ccc(OC)cc2)cc1 | 4.5µM* | 3% | i | 9%
COc1cc(OC)c(OC)cc1CN1CCN(C(=O)COc2ccc3ccccc3c2)CC1 | u | 4% | i | 1%
O=C(NN=Cc1ccc(N(CCCl)CCCl)cc1)C(=O)c1c[nH]c2ccccc12 | 5.6µM* | -3% | i | 6%
CC1(C)CC/C(=C\c2ccc(Cl)cc2)C1(O)Cn1cncn1 (configuration not stated) | x | x | x | 5%[96 µM]
CC(C)(C)OC(=O)NCCCCCNC(=O)c1nc[nH]c1C(=O)NCc1ccc(CNC(=O)OC(C)(C)C)cc1 | 10µM* | u | -65% | -8%
Cc1cc(NC(=O)c2cc(-c3cccc(Cl)c3)on2)nn1Cc1ccc(Cl)cc1 | -15% | -2% | -42% | x
c1ccc2c(c1)CSc1ccccc1C2C1=NCCN1 (configuration not stated) | u | -32% | i | -2%
O=C(CNC(=O)OCc1ccccc1)Nc1ccc(Br)cc1C(=O)c1ccccc1 | 11µM* | -27% | i | -9%
SMILES | GLP1R inv ag | HEK293 tox | PTHR1 ag | GLP1R ag
COCc1cc(C)nc(SCC(=O)Nc2nc(C)cs2)c1C#N | u | 355% | -3% | 8%
CCCCC[C@@H]1CCCCC[C@@H](O)C[C@@H](O)[C@H](O)/C=C/C(=O)O1 | -5% | 2% | -14% | 1%
COc1ccc(-c2coc3c(C(=O)Nc4cc(OC)c(OC)c(OC)c4)cccc23)c(C)c1 | 4.5µM* | -21% | -45% | -5%
N#CC(C#N)=NNc1ccc([N+](=O)[O-])cc1 | 2.2µM* | u | -1% | -10%
CCOc1ccc(NC(=O)CN(c2ccc([N+](=O)[O-])cc2)S(=O)(=O)c2ccccc2)cc1 | 4µM* | u | -16% | u
Cc1cccc(Cn2cc(C=O)c3ccccc32)c1 | 4µM* | -7% | -23% | 10%
NC(CCc1ccccc1)c1csc(NC(=O)Nc2ccccc2Oc2ccccc2)n1 (configuration not stated) | u | -18% | i | -2%
CC1CCC(C(C)C)C(OCC(O)CN2CCCC(C)C2)C1 (configuration not stated) | 8.9µM* | u | 4% | -2%
COc1ccc(NC(=O)c2c(C)nn(Cc3ccccc3Cl)c2Cl)cc1Cl | 11% | 8% | -25% | 6%
O=C1C2C3CCC(C3)C2C(=O)N1c1ccc(OS(=O)(=O)c2ccccc2)cc1 (configuration not stated) | 3.2µM* | -4% | -92% | 10%
COc1ccc(N=C2S/C(=C\c3ccc(Cl)c([N+](=O)[O-])c3)C(=O)N2CCN(C)C)cc1 | u | 11µM* | -93% | -4%
CCC(=C(c1ccc(OC)cc1)c1ccc(OC)cc1)c1cn(CC(O)CN2CCN(C)CC2)c2ccccc12 (configuration not stated) | 10µM* | u | i | -22%
CCCCc1ccc2[nH]cc(CCN)c2c1 | 10µM* | u | i | -1%
NCC(=O)c1ccccc1 | 9% | 6% | -7% | 7%
COc1ccc(CNCCC(c2ccc(F)cc2)c2ccc(OC)cc2)cc1 (configuration not stated) | u | u | -29% | 8%
Cc1ccc(NC(=O)C(CC(C)C)NS(=O)(=O)c2ccc3c(c2)oc(=O)n3C)c(C)c1 (configuration not stated) | -15% | u | -12% | -1%
CC[C@H](OC(C)=O)C(C[C@H](C)NC)(c1ccccc1)c1ccccc1 | x | x | x | 9%[96 µM]
C=C1C(=O)O[C@@H]2C[C@@H](C)[C@@H]3C=CC(=O)[C@@]3(C)[C@@H](OC(C)=O)[C@H]12 | 4.5µM* | u | -49% | -23%
Brc1ccc2c(c1)C(OC1CN3CCC1CC3)c1ccccc1CS2 (configuration not stated) | u | 10µM* | i | -43%
CCOc1ccc2c(c1)-c1c(ssc1=S)C(C)(C)N2 | u | u | -25%[57.5 µM] | u
CN(C)C1(CNC(=O)Nc2ccc(Cl)c(Cl)c2)CCCCC1 | 4µM* | u | i | -4%
COc1ccc2c(c1)CCc1c(C(=O)Nc3c(C)nn(Cc4ccccc4C)c3C)noc1-2 | 10µM* | -2% | -90% | x
CCCCOc1ccc(CCN)cc1Cl | 1% | -6% | i | 0%
